DT40 TDP1 CPT = qHTS for Inhibitors of human tyrosyl-DNA phosphodiesterase 1 (TDP1): qHTS in cells in presence of CPT; Potency, µM (doses to about 46.2 µM), inactives show at the top dose activity change, negative = growth inhibition, most hits filed as inhibitors; AID 686979, 2013; chicken DT40 Tdp1-/-;hTDP1 cells + 20 nM CPT, ATP luminescence, 48 h; 12% of 420,000 active; note: potency is the fitted concentration of half-maximal effect; nearly all actives have a fitted effect of over 55% in size
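Chicken DT40 Tdp1-/- cells complemented with human TDP1, 400 cells/well, exposed to compounds plus 20 nM camptothecin for at least 48 h at 37 C; viability read as ATP content by CellTiter-Glo luminescence.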
12-LOX inh = Primary qHTS assay for inhibitors of human arachidonate 12S-lipoxygenase (ALOX12): Round 2 | AID 1671190, 2021 | Potency, µM (top dose mostly 108 µM), without a hit: top-dose activity change, negative = inhibition, most hits filed as inhibitors | 1.1% of 580,000 active | purified 12hLO, xylenol orange hydroperoxide absorbance; note: potency is the fitted concentration of half-maximal effect
Target sequence (P18054 whole entry, looked up): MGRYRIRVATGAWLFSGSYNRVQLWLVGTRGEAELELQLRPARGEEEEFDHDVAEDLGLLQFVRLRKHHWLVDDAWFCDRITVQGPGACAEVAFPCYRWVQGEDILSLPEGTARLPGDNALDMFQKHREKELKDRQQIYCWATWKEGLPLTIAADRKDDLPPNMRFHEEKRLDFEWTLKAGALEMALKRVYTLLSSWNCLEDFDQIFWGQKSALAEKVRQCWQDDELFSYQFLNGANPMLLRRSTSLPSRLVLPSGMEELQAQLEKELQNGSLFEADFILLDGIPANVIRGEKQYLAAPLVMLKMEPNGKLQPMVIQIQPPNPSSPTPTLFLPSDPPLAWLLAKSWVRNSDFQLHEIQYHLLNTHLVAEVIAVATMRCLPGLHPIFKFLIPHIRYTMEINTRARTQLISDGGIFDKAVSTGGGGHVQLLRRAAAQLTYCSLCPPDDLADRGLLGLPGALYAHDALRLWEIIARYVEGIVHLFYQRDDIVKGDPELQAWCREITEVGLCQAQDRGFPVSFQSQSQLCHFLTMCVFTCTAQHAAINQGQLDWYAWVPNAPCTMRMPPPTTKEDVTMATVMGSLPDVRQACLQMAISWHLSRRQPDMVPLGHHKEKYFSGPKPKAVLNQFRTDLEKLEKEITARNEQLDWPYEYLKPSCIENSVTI
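Purified human 12hLO (150 nM final) in 25 mM Hepes, 0.01% Triton X-100, pH 7.0 was preincubated 15 min at room temperature with compound. Then 40 uM arachidonic acid was added, 30 min. Hydroperoxide was read by Fe-XO absorbance ratio 573/405 nm.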
IL-1B inflam inh = qHTS for Inhibitors of Inflammasome Signaling: IL-1-beta AlphaLISA Primary Screen | 4.7% of 360,000 active | activity change, % at 57.5 µM | AID 743279, 2014 | THP-1 LPS/ATP IL-1B secretion, AlphaLISA, 16 h; active compounds read low; in the data active = activity change below about -50%; inconclusive = mostly about -30% to -49%
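Secreted IL-1B measured by AlphaLISA bead assay after 16 h compound exposure of THP-1 cells; compounds (final up to 57.5 uM) added 1 h before LPS (250 ng/mL) and ATP (1.25 mM) stimulation; lower signal means less secretion.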
HT1080 IDH1KD tx = qHTS for induction of synthetic lethality in tumor cells producing 2HG: qHTS for the HT-1080-IDH1KD cell line; HT-1080 IDH1 knockdown viability, ATP luminescence, 48 h; Potency, µM (highest dose often 46.1 µM), for the others: top-dose activity, negative = toxicity, actives largely listed as cytotoxic; 2% of 360,000 active;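 note: potency is the fitted concentration of half-maximal effect; 0% = DMSO wells and -100% = cell-free medium wells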
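Viability of IDH1-knockdown HT-1080 fibrosarcoma cells was assessed by CellTiter-Glo after 48 h at 37 °C with titrated compound; concentration-effect curves were classified by fit quality and response size.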
HT1080NT lethal = qHTS for induction of synthetic lethality in tumor cells producing 2HG: qHTS for the HT-1080-NT fibrosarcoma cell line. HT-1080-NT fibrosarcoma viability, CellTiter-Glo ATP luminescence, 48 h. Potency, µM (series often up to 46.1 µM), for the others: at the top dose activity, negative = less viability, most hits filed as cytotoxic. 1.6% of 360,000 active. AID 686970, 2013;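 note: NT is the 2HG producing partner of a matched IDH1 knockdown line; potency is the fitted concentration of half-maximal effect; 0% = DMSO-treated cells and -100% = media-only wells without cells; nearly all actives have a fitted effect of over 55% in size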
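Compounds were tested in concentration-response format on HT-1080-NT cells for 48 hours at 37 degrees C. Cell viability came from CellTiter-Glo luminescence; curves were classified by r2, response magnitude and activity.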
TDP1 cell noCPT = qHTS for Inhibitors of human tyrosyl-DNA phosphodiesterase 1 (TDP1): qHTS in cells in absence of CPT. DT40 Tdp1-/- hTDP1 cells, no CPT, ATP luminescence, 48 h. Potency, µM (highest dose often 46.2 µM), for inactives: at the highest dose activity change, negative = growth inhibition, actives largely listed as inhibitors. 15% of 420,000 active; note: potency is the fitted concentration of half-maximal effect; nearly all actives have a fitted effect of over 55% in size
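DT40 Tdp1-/-;hTDP1 cells, no CPT (DMSO vehicle only), 400 cells/well; compounds pin-transferred; ≥48 hr, 37 °C; CellTiter-Glo 30 min RT dark, luminescence read.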
* = called active by the depositor; ! = repeats disagree; [ ] = dose if it differs, or a comment. The full list was thinned out, with hits kept by preference. Unless noted, calls come from the whole dose curve; as a rule, active = well fitted curve in the direction sought with a large enough effect; inconclusive = small, poorly fitted or top-dose-only effect, or another doubt; inactive = no such curve, though single readings can be large; an effect the other way counts as inactive or inconclusive. Unless noted, % is set by controls: 0 for no effect and ±100 for the full control effect.

What do the screens show for `N#CCOc1nc(N2CCCCC2)nc(N2CCCCC2)n1`?
DT40 TDP1 CPT: inconclusive; 12-LOX inh: -15.8%; IL-1B inflam inh: -3.4; HT1080 IDH1KD tx: -1.0%; HT1080NT lethal: -11.9%; TDP1 cell noCPT: -28.1%

How did CCOC(=O)c1sc2nc(C)nc(N3CCN(c4ncccn4)CC3)c2c1C do in these assays?
DT40 TDP1 CPT: inconclusive; 12-LOX inh: 12.0%; IL-1B inflam inh: -3.0; HT1080 IDH1KD tx: -0.6%; HT1080NT lethal: 7.4%; TDP1 cell noCPT: 14.6µM*

What do the screens show for `O=C(CN1CCN(S(=O)(=O)N2CCCCC2)CC1)Nc1ccc(Cl)c(Cl)c1`?
DT40 TDP1 CPT: inconclusive; 12-LOX inh: -8.2%; IL-1B inflam inh: -76.7*; HT1080 IDH1KD tx: inconclusive; HT1080NT lethal: -20.9%; TDP1 cell noCPT: 23.1µM*

What do the screens show for `COc1cc(/C=C/C(=O)OC(C)C(=O)Nc2ccc(Cl)cn2)ccc1OC(F)F` (stereo unspecified)?
DT40 TDP1 CPT: 6.9%; 12-LOX inh: -7.0%; IL-1B inflam inh: -51.9*; HT1080 IDH1KD tx: 9.4%; HT1080NT lethal: -0.6%; TDP1 cell noCPT: -0.1%

Results for CN1C(=O)[C@@](O)(CC(=O)c2ccccc2)c2cc(Br)ccc21 ?
DT40 TDP1 CPT: 5.8µM*; 12-LOX inh: -0.5%; IL-1B inflam inh: 60.7; HT1080 IDH1KD tx: -12.1%; HT1080NT lethal: -1.8%; TDP1 cell noCPT: 6.51µM*

Results for Cc1ccccc1C1CC(c2ccc(Br)cc2)Nc2nc(N)nn21 (stereo unspecified) ?
DT40 TDP1 CPT: -21.9%; 12-LOX inh: -13.4%; IL-1B inflam inh: inconclusive; HT1080 IDH1KD tx: -23.8%; HT1080NT lethal: -7.8%; TDP1 cell noCPT: -27.8%

What do the screens show for `N#CC1=C(N)OC2=C(C1c1ccccc1Cl)S(=O)(=O)N(Cc1ccc(F)cc1)c1ccccc12` (stereo unspecified)?
12-LOX inh: -5.7%

How did COc1ccc(N2CCN(C(CNC(=O)C(C)(C)C)c3cccnc3)CC2)cc1 (stereo unspecified) do in these assays?
DT40 TDP1 CPT: -9.0%; 12-LOX inh: -2.1%; IL-1B inflam inh: -6.1; HT1080 IDH1KD tx: 0.7%; HT1080NT lethal: -1.6%; TDP1 cell noCPT: inconclusive

Results for Cc1cc(N2CCC(C)CC2)nc2ccc(NC(=O)/C=C/c3cccc(Cl)c3)cc12 ?
DT40 TDP1 CPT: 6.51µM*; 12-LOX inh: inconclusive; TDP1 cell noCPT: 4.11µM*

How did COc1cc(-c2cc(C(=O)Nc3nc4ccccc4s3)c3ccccc3n2)cc(OC)c1OC do in these assays?
DT40 TDP1 CPT: 7.31µM*; 12-LOX inh: -13.2%; IL-1B inflam inh: -12.5; HT1080 IDH1KD tx: -14.8%; HT1080NT lethal: -12.2%; TDP1 cell noCPT: 6.51µM*

How did O=S(=O)(c1ccccc1)N1CCN(c2nc(-c3cccs3)nc3ccccc23)CC1 do in these assays?
DT40 TDP1 CPT: 12.6µM*; 12-LOX inh: 1.9%; TDP1 cell noCPT: inconclusive

How did O=C(/C=C/c1ccc2c(c1)OCO2)NC1CCCC1 do in these assays?
DT40 TDP1 CPT: 0.5%; 12-LOX inh: -20.6%; IL-1B inflam inh: -0.6; HT1080 IDH1KD tx: -3.1%; HT1080NT lethal: 4.7%; TDP1 cell noCPT: -1.5%

Results for Cc1cccc(C)c1OCCCCn1c(C2CC(=O)N(c3ccc(F)cc3)C2)nc2ccccc21 (stereo unspecified) ?
DT40 TDP1 CPT: 13µM*; 12-LOX inh: 31.6µM*; TDP1 cell noCPT: 14.6µM*

Results for Cc1ccc(N(C)C(=O)C2CCCN(c3ncnc4c3nc3n4CCCCC3)C2)cc1C (stereo unspecified) ?
DT40 TDP1 CPT: inconclusive; 12-LOX inh: -6.0%; TDP1 cell noCPT: 9.2µM*

How did CCOC(=O)C1CCN(C(c2ccccn2)c2c(C)[nH]c3ccccc23)CC1 (stereo unspecified) do in these assays?
DT40 TDP1 CPT: 16.4µM*; 12-LOX inh: inconclusive; IL-1B inflam inh: -109.9*; HT1080 IDH1KD tx: inconclusive; HT1080NT lethal: inconclusive; TDP1 cell noCPT: 16.4µM*

How did Cc1ccc(NC(=O)c2nc[nH]c2C(=O)N[C@H](C)c2ccccc2)cc1 do in these assays?
DT40 TDP1 CPT: 23.1µM*; 12-LOX inh: inconclusive; IL-1B inflam inh: inconclusive; HT1080 IDH1KD tx: -17.8%; HT1080NT lethal: -19.6%; TDP1 cell noCPT: inconclusive

Compound activity: PubChem BioAssay, National Center for Advancing Translational Sciences (NCATS)
